Experimental data reported in PubChem BioAssay AID1159580 (chemical genetic matrix, 2015).
Where “and” joins values, the source holds several entries; their conditions need not be identical. Equal values may be shown once. Among all 5,500 compounds or so, about 2,000 (36%) were called active. Inconclusive results (about 18%) are left out. Rule as the data show it: active = normalized growth mostly below about 0.91 (no sharp cut-off); inconclusive = no clear call, values can overlap the other calls; inactive = mostly above about 0.92. Some of the results follow.

Test: chemical genetic growth profiling, strain panel (AID 1159580);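 also: tested at 20 µM; growth read once vehicle control cultures reached saturation at 30 °C; 1 = growth at the plate median or of vehicle wells; lower values mean less growth of the strain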
Settings: growth OD

Measured: normalized growth

O=C1CCC(N2C(=O)c3ccccc3C2=O)C(=O)N1 (stereo unspecified)
inactive: S. cerevisiae deletion strains, locus YJR075W, strain HOC1, active compounds read low 0.972 and 1.02 | S. cerevisiae deletion strains, locus YKL009W, strain mrt4, active compounds read low 1.03 | S. cerevisiae deletion strains, locus YKL068W, active compounds read low 0.997 | S. cerevisiae deletion strains, locus YKL085W, strain MDH1 (second series), active compounds read low 1.03 | S. cerevisiae deletion strains, locus YKL085W, strain MDH1, active compounds read low 1.03 | S. cerevisiae deletion strains, locus YKL160W, strain elf1, active compounds read low 1 | S. cerevisiae deletion strains, locus YKL190W, strain CNB1, active compounds read low 1.02 | S. cerevisiae deletion strains, locus YKR001C, strain vps1, active compounds read low 0.969 | S. cerevisiae deletion strains, locus YKR026C, strain gcn3, active compounds read low 1.02 | S. cerevisiae deletion strains, locus YKR091W, strain srl3, active compounds read low 1.02 | S. cerevisiae deletion strains, locus YLL001W, strain dnm1, active compounds read low 1.04 | S. cerevisiae deletion strains, locus YLL026W, active compounds read low 1.01 | S. cerevisiae deletion strains, locus YLL041C, strain sdh2, active compounds read low 1.03 | S. cerevisiae deletion strains, locus YLR027C, strain aat2, active compounds read low 1 | S. cerevisiae deletion strains, locus YLR039C, strain RIC1, active compounds read low 1.03 | S. cerevisiae deletion strains, locus YLR058C, strain SHM2, active compounds read low 1.01 | S. cerevisiae deletion strains, locus YLR102C, strain apc9, active compounds read low 0.991 | S. cerevisiae deletion strains, locus YLR113W, strain HOG1, active compounds read low 0.971 | S. cerevisiae deletion strains, locus YLR221C, strain rsa3, active compounds read low 1.03 | S. cerevisiae deletion strains, locus YLR258W, strain gsy2, active compounds read low 1.02 | S. cerevisiae deletion strains, locus YLR262C, strain YPT6 (second series), active compounds read low 1.02 | S. cerevisiae deletion strains, locus YLR262C, strain YPT6, active compounds read low 1.05 | S. cerevisiae deletion strains, locus YLR268W, strain sec22, active compounds read low 0.985 | S. cerevisiae deletion strains, locus YLR320W, strain mms22, active compounds read low 1.03 | S. cerevisiae deletion strains, locus YLR330W, strain CHS5, active compounds read low 1 | S. cerevisiae deletion strains, locus YLR342W, strain FKS1 (second series), active compounds read low 0.991 | S. cerevisiae deletion strains, locus YLR342W, strain FKS1, active compounds read low 1.01 | S. cerevisiae deletion strains, locus YLR357W, strain rsc2, active compounds read low 0.997 | S. cerevisiae deletion strains, locus YLR370C, strain arc18, active compounds read low 1.03 | S. cerevisiae deletion strains, locus YLR371W, strain rom2, active compounds read low 0.983 | S. cerevisiae deletion strains, locus YLR384C, strain iki3, active compounds read low 1.03 | S. cerevisiae deletion strains, locus YLR418C, strain cdc73, active compounds read low 0.977 | S. cerevisiae deletion strains, locus YML016C, strain PPZ1, active compounds read low 1.01 | S. cerevisiae deletion strains, locus YML032C, strain rad52, active compounds read low 0.979 | S. cerevisiae deletion strains, locus YML120C, strain ndi1, active compounds read low 1.04 | S. cerevisiae deletion strains, locus YML124C, strain tub3, active compounds read low 0.988 | S. cerevisiae deletion strains, locus YMR058W, strain fet3, active compounds read low 1.02 | S. cerevisiae deletion strains, locus YMR078C, strain ctf18, active compounds read low 0.998 | S. cerevisiae deletion strains, locus YMR125W, strain sto1, active compounds read low 1.01 | S. cerevisiae deletion strains, locus YMR129W, active compounds read low 1.02 | S. cerevisiae deletion strains, locus YMR205C, strain PFK2, active compounds read low 1.01 | S. cerevisiae deletion strains, locus YMR223W, strain ubp8, active compounds read low 0.981 | S. cerevisiae deletion strains, locus YMR231W, strain pep5, active compounds read low 1.01 | S. cerevisiae deletion strains, locus YMR263W, strain SAP30, active compounds read low 1.02 and 1 | S. cerevisiae deletion strains, locus YMR307W, strain GAS1, active compounds read low 1.01 and 0.996 | S. cerevisiae deletion strains, locus YNL067W, strain RPL9B, active compounds read low 1.02 | S. cerevisiae deletion strains, locus YNL071W, strain lat1, active compounds read low 1.03 | S. cerevisiae deletion strains, locus YNL128W, strain TEP1, active compounds read low 1.02 | S. cerevisiae deletion strains, locus YNL153C, strain GIM3, active compounds read low 1.02 | S. cerevisiae deletion strains, locus YNL175C, strain NOP13, active compounds read low 0.997 | S. cerevisiae deletion strains, locus YNL183C, strain NPR1, active compounds read low 0.927 | S. cerevisiae deletion strains, locus YNL197C, strain WHI3, active compounds read low 0.986 | S. cerevisiae deletion strains, locus YNL209W, strain ssb2, active compounds read low 1.02 | S. cerevisiae deletion strains, locus YNL224C, strain SQS1, active compounds read low 0.991 | S. cerevisiae deletion strains, locus YNL233W, strain BNI4, active compounds read low 1.02 | S. cerevisiae deletion strains, locus YNL248C, strain rpa49, active compounds read low 0.957 | S. cerevisiae deletion strains, locus YNL250W, strain rad50, active compounds read low 1 | S. cerevisiae deletion strains, locus YNL271C, strain bni1, active compounds read low 0.986 | S. cerevisiae deletion strains, locus YNL298W, strain CLA4, active compounds read low 1 | S. cerevisiae deletion strains, locus YNL307C, strain MCK1, active compounds read low 0.987 | S. cerevisiae deletion strains, locus YNL322C, strain KRE1 (second series), active compounds read low 1.02 | S. cerevisiae deletion strains, locus YNL322C, strain KRE1, active compounds read low 1.01 | S. cerevisiae deletion strains, locus YNR049C, strain mso1, active compounds read low 1.01 | S. cerevisiae deletion strains, locus YNR052C, strain pop2, active compounds read low 0.991 | S. cerevisiae deletion strains, locus YOL006C, strain TOP1, active compounds read low 1.01 | S. cerevisiae deletion strains, locus YOL012C, strain htz1 0.819 | S. cerevisiae deletion strains, locus YOL147C, strain pex11, active compounds read low 0.989 | S. cerevisiae deletion strains, locus YOR001W, strain rrp6, active compounds read low 1.01 | S. cerevisiae deletion strains, locus YOR061W, strain CKA2, active compounds read low 1.02 | S. cerevisiae deletion strains, locus YOR069W, strain VPS5, active compounds read low 1.01 | S. cerevisiae deletion strains, locus YOR070C, strain gyp1, active compounds read low 1.02 | S. cerevisiae deletion strains, locus YOR080W, strain dia2, active compounds read low 1.02 | S. cerevisiae deletion strains, locus YOR083W, strain WHI5 (second series), active compounds read low 1.01 | S. cerevisiae deletion strains, locus YOR083W, strain WHI5, active compounds read low 1.01 | S. cerevisiae deletion strains, locus YOR106W, strain vam3, active compounds read low 1.01 | S. cerevisiae deletion strains, locus YOR136W, strain idh2, active compounds read low 0.981 | S. cerevisiae deletion strains, locus YOR144C, strain elg1, active compounds read low 0.998 | S. cerevisiae deletion strains, locus YOR184W, strain ser1, active compounds read low 0.981 | S. cerevisiae deletion strains, locus YOR231W, strain MKK1, active compounds read low 0.976 | S. cerevisiae deletion strains, locus YOR265W, strain rbl2, active compounds read low 1.01 | S. cerevisiae deletion strains, locus YOR270C, strain vph1, active compounds read low 1.04 | S. cerevisiae deletion strains, locus YOR290C, strain snf2, active compounds read low 1.01 | S. cerevisiae deletion strains, locus YOR316C, strain cot1, active compounds read low 0.997 | S. cerevisiae deletion strains, locus YPL051W, strain arl3, active compounds read low 1 | S. cerevisiae deletion strains, locus YPL055C, strain LGE1, active compounds read low 1.05 | S. cerevisiae deletion strains, locus YPL078C, strain atp4, active compounds read low 1.01 | S. cerevisiae deletion strains, locus YPL106C, strain sse1, active compounds read low 1.03 | S. cerevisiae deletion strains, locus YPL240C, strain hsp82, active compounds read low 1.02 | S. cerevisiae deletion strains, locus YPL241C, strain CIN2, active compounds read low 1.01 | S. cerevisiae deletion strains, locus YPL256C, strain CLN2, active compounds read low 0.968 | S. cerevisiae deletion strains, locus YPR119W, strain clb2, active compounds read low 0.979 | S. cerevisiae deletion strains, locus YPR141C, strain kar3, active compounds read low 0.988 | S. cerevisiae deletion strains, locus YPR163C, strain tif3, active compounds read low 0.998 | S. cerevisiae deletion strains, locus YPR167C, strain met16, active compounds read low 0.99 | S. cerevisiae deletion strains, strain wtn01, active compounds read low 0.983 | S. cerevisiae strains, strain wild type, active compounds read low 1.01
